Assay [1] in a line: small molecules captured by biotinylated probe aFSTL3 – biochemical, small-molecule microarray, fluorescence 635/667, stem cell growth factor project, primary screen (AID 1064).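 Also: measures binding of the biotinylated anti-FSTL3 antibody to printed compounds.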 As to conditions: higher = more signal.
A short description of assay [2]: binders from COS7 lysate, DM2A8 probe, primary screen, torsin A project, cell lysate, small-molecule microarray, fluorescence 635/667 (AID 1065). Particulars: higher = more signal, COS7 lysate expressing mutant human TOR1A.
The nature of assay [3]: small molecules captured by biotinylated probe aFGF2 – biochemical, small-molecule microarray, fluorescence 635/667, stem cell growth factor project, primary screen (AID 1067).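 Also: measures binding of biotinylated aFGF2 protein to printed compounds on slides; z-score merges feature fluorescence and signal-to-noise across triplicate slides.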 As to conditions: higher = more signal.
The nature of assay [4]: small molecules captured by biotinylated probe aFGF10 – biochemical, small-molecule microarray, fluorescence 635/667, stem cell growth factor project, primary screen (AID 1071).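 Also: score merges 667 nm spot intensity and signal to noise from triplicate slides.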 Particulars: higher = more signal.
For assay [5], the target named is Neurogenic locus notch homolog protein 2 (Homo sapiens) (UniProt Q04721). Description: small molecules binding Notch2 protein – biochemical, small-molecule microarray, 635 nm fluorescence, stem cell growth factors, primary screen (AID 1073). As to conditions: higher = more signal.
In assay [6] the target is Pro-neuregulin-1, membrane-bound isoform (Homo sapiens) (UniProt Q02297). Description: small molecules binding neuregulin-1 protein – biochemical, small-molecule microarray, fluorescence 635/667, psychiatric disease protein project, primary screen (AID 1075).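 Also: score combines 667 nm spot fluorescence with signal to noise.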 Particulars: NRG1 binding, 635 nm fluorescence, higher = more signal.
Assay [7] deals with Neuregulin-1 EGF-like domain. Description: small molecules binding NRG1 EGF domain – biochemical, small-molecule microarray, 635 nm fluorescence, primary screen (AID 1081).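 Also: binding of the protein to compounds printed on small-molecule microarray slides.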 Particulars: higher = more signal.
Assay [8] can be described thus: FRG1 expression reporter modulators in myotubes – cell-based, C2C12 myotubes, firefly/Renilla luciferase, luminescence, FRG1 inhibition for FSHD, primary screen (AID 1084). Particulars: FRG1 promoter luciferase, higher = more signal, called active from +8 up or from −8 down.
Assay [9] can be described thus: small molecules captured by biotinylated probe aFST – biochemical, small-molecule microarray, fluorescence 635/667, stem cell growth factor project, primary screen (AID 1086).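 Also: score merges 667 nm fluorescence with signal-to-noise of each printed compound spot.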 Particulars: higher = more signal.
Assay [10] in a line: binders of probe aHhip on microarray, primary screen, stem cell growth factor project, biochemical, small-molecule microarray, fluorescence 635/667 (AID 1087).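 Also: score merges spot fluorescence at 667nm with spot signal to noise ratio.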 Particulars: higher = more signal.
Assay [11] concerns PRMT1 (protein arginine N-methyltransferase 1). Description: small molecules binding arginine methyltransferase PRMT1 – biochemical, small-molecule microarray, 635 nm fluorescence, primary screen (AID 1088).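 Also: binding of Prmt1 protein to compounds spotted on small-molecule microarray slides.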 Particulars: higher = more signal.
The nature of assay [12]: growth effects on S. cerevisiae YJM789 – YJM789 clinical isolate, OD600, 24 h, basal, primary screen (AID 1089).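 Also: growth of clinical yeast isolate S. cerevisiae YJM 789 seeded 1000 cells per well; test concentration not given here.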 Particulars: higher = more signal, called active from +8 up or from −8 down.
Assay [13] can be described thus: S. pombe growth modifiers, basal conditions – strain 972, OD600, 24 h, no modulator, primary screen (AID 1090).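 Also: basal condition with compound alone and no growth modifier present; test concentration not given here.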 Particulars: S. pombe 972 growth, higher = more signal, called active from +8 up or from −8 down.
The nature of assay [14]: budding yeast growth modifiers under rapamycin – strain BY4716, OD600, 96 h, primary screen (AID 1091). Also: test concentration not given here. Particulars: S. cerevisiae BY4716 + rapamycin, higher = more signal, called active from +8 up or from −8 down.
For assay [15], the target named is Torsin-1A-interacting protein 2 (Homo sapiens) (UniProt Q8NFQ8). Description: small molecules binding lysate-expressed LULL1 – cell lysate, human LULL1 lysate, 635/667 nm fluorescence, primary screen (AID 1092).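 Also: probe is lysate of COS7 cells overexpressing human LULL1; score merges per-feature 667 nm fluorescence with signal-to-noise.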 Particulars: small-molecule microarray, hLULL1 lysate binding, 635 nm fluorescence; higher = more signal.
A short description of assay [16]: optical density change of DRC41 E. coli – strain DRC41, OD650, 24 h, E. coli filamentation project, primary screen (AID 1093).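 Also: MC1000 strain lacking acrAB efflux and sulA so SOS filamentation is blocked; test concentration not given here.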 Particulars: E. coli DRC41 growth, higher = more signal, called active from +8 up or from −8 down.
Assay [17] in a line: probe aLefty2 binding to arrayed compounds – biochemical, biotinylated probe, 635/667 nm fluorescence, primary screen (AID 1094).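 Also: score merges spot fluorescence near 667 nm with spot signal-to-noise ratio.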 Particulars: small-molecule microarray, higher = more signal.
Assay [18] concerns Noggin (protein binding on small-molecule microarray). Description: small molecules binding Noggin protein – biochemical, 635/667 nm fluorescence, primary screen (AID 1095).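 Also: score merges 667 nm feature fluorescence with signal to noise over triplicate slides.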 As to conditions: 635 nm fluorescence, higher = more signal.
Assay [19] deals with Neurogenic locus notch homolog protein 3 (Homo sapiens) (UniProt Q9UM47). Briefly: small molecules binding NOTCH3 protein – biochemical, 635/667 nm fluorescence, primary screen (AID 1096). As to conditions: small-molecule microarray, 635 nm fluorescence, higher = more signal.
Assay [20] is described as follows: probe aEGFR binding to arrayed compounds – biochemical, biotinylated probe, 635/667 nm fluorescence, primary screen (AID 1097).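 Also: probe is a biotinylated anti-EGFR antibody binding compounds printed on slides; score combines fluorescence near 667 nm and signal to noise of each spot.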 Particulars: small-molecule microarray, higher = more signal.

Activity calls are given as the source filed them.

Sequence of Torsin-1A-interacting protein 2 (Homo sapiens) (Q8NFQ8 whole entry, looked up): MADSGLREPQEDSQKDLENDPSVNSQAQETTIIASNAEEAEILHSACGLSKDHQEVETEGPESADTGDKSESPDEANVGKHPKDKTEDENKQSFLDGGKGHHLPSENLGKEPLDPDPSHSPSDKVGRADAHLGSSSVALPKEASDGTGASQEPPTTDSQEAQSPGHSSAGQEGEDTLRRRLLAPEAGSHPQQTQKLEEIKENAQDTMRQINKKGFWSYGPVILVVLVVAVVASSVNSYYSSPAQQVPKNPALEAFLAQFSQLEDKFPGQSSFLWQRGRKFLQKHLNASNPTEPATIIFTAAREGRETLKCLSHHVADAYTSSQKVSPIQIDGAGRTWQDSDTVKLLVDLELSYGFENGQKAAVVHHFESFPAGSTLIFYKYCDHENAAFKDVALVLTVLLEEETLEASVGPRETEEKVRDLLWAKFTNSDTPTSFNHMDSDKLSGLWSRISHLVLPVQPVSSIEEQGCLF
Sequence of Pro-neuregulin-1, membrane-bound isoform (Homo sapiens) (Q02297 whole entry, looked up, the tested form may be a part, canonical isoform): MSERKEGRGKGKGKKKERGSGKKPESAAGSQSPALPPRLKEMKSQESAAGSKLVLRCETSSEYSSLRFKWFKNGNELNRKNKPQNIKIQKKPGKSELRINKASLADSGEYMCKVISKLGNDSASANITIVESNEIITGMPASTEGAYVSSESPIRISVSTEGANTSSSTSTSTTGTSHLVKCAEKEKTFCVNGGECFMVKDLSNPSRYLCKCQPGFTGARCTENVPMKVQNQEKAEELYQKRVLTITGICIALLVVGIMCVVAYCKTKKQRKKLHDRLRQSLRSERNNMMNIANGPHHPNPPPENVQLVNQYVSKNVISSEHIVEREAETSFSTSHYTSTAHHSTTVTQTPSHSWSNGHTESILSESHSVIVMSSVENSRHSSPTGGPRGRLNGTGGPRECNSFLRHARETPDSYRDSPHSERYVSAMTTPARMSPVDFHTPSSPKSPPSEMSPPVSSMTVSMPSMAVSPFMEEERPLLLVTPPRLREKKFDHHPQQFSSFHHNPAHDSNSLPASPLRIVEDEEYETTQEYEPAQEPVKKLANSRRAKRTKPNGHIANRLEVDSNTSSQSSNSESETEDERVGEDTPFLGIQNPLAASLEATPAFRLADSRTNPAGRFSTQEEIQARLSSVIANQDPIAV
Sequence of Neurogenic locus notch homolog protein 2 (Homo sapiens) (Q04721 whole entry, looked up, canonical isoform): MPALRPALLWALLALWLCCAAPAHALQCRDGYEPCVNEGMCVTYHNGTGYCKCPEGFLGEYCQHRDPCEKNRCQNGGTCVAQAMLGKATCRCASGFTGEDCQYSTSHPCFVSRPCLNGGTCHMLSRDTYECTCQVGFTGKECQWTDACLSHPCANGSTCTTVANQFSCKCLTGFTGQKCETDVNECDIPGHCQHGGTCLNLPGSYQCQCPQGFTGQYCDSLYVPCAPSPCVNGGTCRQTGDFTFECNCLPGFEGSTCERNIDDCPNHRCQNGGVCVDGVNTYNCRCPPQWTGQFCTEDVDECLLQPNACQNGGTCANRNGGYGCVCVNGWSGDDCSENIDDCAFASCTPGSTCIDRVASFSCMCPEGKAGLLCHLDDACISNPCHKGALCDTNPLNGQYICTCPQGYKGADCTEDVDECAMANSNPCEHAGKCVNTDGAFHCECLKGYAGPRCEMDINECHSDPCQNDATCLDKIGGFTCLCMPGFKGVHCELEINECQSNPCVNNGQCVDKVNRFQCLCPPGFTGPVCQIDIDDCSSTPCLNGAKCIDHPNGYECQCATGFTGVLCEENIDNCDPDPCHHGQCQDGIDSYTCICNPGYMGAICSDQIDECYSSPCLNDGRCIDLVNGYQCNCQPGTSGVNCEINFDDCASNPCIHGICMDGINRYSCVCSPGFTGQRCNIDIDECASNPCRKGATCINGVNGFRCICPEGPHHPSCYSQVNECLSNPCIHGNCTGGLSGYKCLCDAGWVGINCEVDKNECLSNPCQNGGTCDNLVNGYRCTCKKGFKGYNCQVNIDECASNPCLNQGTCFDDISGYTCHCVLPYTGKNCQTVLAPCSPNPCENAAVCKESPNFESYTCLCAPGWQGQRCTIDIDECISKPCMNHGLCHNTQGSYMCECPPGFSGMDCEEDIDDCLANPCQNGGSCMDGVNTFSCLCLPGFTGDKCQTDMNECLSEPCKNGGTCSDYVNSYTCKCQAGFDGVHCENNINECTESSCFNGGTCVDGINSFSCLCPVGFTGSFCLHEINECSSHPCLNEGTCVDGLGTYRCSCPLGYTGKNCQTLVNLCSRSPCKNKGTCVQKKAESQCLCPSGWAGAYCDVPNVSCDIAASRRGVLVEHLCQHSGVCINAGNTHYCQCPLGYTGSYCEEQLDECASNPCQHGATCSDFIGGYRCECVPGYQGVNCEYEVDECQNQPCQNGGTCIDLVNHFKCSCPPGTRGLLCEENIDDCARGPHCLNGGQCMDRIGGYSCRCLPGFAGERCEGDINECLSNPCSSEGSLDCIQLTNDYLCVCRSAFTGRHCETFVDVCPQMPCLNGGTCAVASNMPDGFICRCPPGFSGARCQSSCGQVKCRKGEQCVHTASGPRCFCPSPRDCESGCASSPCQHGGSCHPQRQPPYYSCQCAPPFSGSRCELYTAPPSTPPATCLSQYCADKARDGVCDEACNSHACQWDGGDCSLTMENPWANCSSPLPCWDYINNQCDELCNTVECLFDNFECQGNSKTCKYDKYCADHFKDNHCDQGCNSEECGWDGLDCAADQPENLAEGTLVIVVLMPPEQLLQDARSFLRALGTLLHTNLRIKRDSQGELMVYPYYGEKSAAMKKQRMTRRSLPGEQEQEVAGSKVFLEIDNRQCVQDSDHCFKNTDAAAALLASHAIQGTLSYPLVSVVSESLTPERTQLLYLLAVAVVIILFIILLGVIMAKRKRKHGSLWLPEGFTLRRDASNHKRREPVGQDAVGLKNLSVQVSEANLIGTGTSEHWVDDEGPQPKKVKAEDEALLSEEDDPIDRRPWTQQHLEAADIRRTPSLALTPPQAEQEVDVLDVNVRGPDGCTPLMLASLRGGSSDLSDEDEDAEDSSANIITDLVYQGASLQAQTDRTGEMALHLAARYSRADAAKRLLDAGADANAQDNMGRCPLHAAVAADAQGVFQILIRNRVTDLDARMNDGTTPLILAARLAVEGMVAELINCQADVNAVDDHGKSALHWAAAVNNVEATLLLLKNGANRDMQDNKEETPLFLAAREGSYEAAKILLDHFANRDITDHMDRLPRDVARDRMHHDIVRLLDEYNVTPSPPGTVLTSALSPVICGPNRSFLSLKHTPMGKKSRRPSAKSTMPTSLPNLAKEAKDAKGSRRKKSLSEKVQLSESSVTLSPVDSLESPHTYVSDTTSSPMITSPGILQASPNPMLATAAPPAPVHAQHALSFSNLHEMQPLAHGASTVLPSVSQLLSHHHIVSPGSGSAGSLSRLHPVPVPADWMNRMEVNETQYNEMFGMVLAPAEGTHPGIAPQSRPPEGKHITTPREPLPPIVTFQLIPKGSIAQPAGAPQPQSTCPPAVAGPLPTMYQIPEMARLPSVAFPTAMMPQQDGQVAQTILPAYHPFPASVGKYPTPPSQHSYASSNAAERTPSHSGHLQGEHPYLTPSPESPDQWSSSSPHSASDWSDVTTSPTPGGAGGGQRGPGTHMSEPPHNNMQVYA

On to `CN1C=C(C(=O)OCCS(C)(=O)=O)C(C(=O)OCCS(C)(=O)=O)=CC(CCCO)=CC1c1ccc(CN2CCCC2)cc1` (stereo not given), for which the composite z-score in [1] came to 0.316; in assay [2] it was 0.156; in assay [3], 0.0126; in [4], 1.11; in assay [5], 1.25; in assay [6], 2.02. In addition, the composite z-score amounted to 1.35 in assay [7]; 1.65 in assay [9]; 0.0053 in assay [10]; 1.48 in assay [11]; 3.06 in [15]; 0.383 in assay [17]. The composite z-score in [18] was 0.845; in [19], 0.984; in assay [20] it was 0.273. Moreover, the z-score is 0.226 (inactive) in assay [8]; 0.897 (inactive) in assay [12]; -6.78 (inactive) in [13]; -0.781 (inactive) in assay [14]; 0.0324 (inactive) in assay [16].
As for `C=C(C(=O)CC[C@@H](OC(C)=O)c1cccc(OCCO)c1)C(C)C`, the composite z-score is -0.0377 in [1]; 0.108 in assay [2]; -0.0996 in [3]; 0.365 in [4]; -0.768 in assay [5]; 1.92 in assay [6]. Besides, the composite z-score was 0.568 in assay [7]; -0.337 in assay [9]; -0.0672 in [10]; 0.745 in [11]; 1.62 in assay [15]; -0.186 in assay [17]. For the same compound, the composite z-score in assay [18] is -0.0056; in assay [19], 0.507; in assay [20], -0.207. Moreover, the z-score in [8] was 0.44 (inactive); in assay [12], 1.55 (inactive); in assay [13] it was -0.464 (inactive); in [14] it was 0.339 (inactive); in assay [16], 0.351 (inactive).
`CN(C)CCCNC(=O)[C@@]1(Cc2ccccc2I)c2ccccc2C(=O)N(Cc2ccccc2)[C@H]1c1ccc(CO)cc1`: the composite z-score is -0.803 in [1]; -0.451 in [2]; 0.106 in assay [3]; 1.02 in assay [4]; 0.647 in [5]; 0.834 in assay [6]. Further, the composite z-score in [7] was 1.39; in assay [9] it was 0.386; in assay [10] it was -0.66; in assay [11], 1.53; in [15], 3.43; in [17] it was -0.542. Also, the composite z-score was 0.557 in assay [18], 1.08 in assay [19] and 0.0054 in [20]. Moreover, the z-score in assay [8] was -4.24 (inactive); in [12], -0.282 (inactive); in assay [13], -14 (active); in assay [14] it was -2.33 (inactive); in assay [16] it was 0.207 (inactive).
As to `O=C1C2C=CC(C(O)C(c3ccccc3)c3ccccc3)N(Nc3ccccc3)C2C(=O)N1c1ccccc1` (stereo not given), the composite z-score in assay [1] came out at 0.35; in assay [2], 0.0239; in assay [3], 0.128; in assay [4] it was 0.244; in [5] it was 1.63; in [6], 1.66. In addition, the composite z-score in assay [7] was 1.17; in [9], 1.01; in assay [10], -0.318; in assay [11], 1.55; in assay [15] it was 3.23; in assay [17], 0.0731. The composite z-score in [18] amounted to 0.351; in [19] it was 1.03; in assay [20] it was 0.056. The z-score was -0.996 (inactive) in [8]; 0.838 (inactive) in [12]; 0.0855 (inactive) in assay [13]; 0.281 (inactive) in assay [14]; -1.15 (inactive) in assay [16].
For the compound `NCCCC[C@@H]1NC(=O)[C@H]2C[C@@H](C(=O)NCc3ccc(F)cc3)[C@@H](c3cccc(OCCO)c3)N2C1=O`, the composite z-score in [1] was -0.261; in assay [2] it was 0.357; in assay [3], -0.0262; in assay [4], 0.527; in assay [5], 0.772; in assay [6], 1.09. For the same compound, the composite z-score in assay [7] is 1.33; in assay [9], 0.182; in [10], -0.0994; in [11], 1.56; in [15], 2.69; in assay [17], -0.0258. For the same compound, the values for the composite z-score in assay [18], in assay [19] and in assay [20] were 1.81, 1.05 and 0.0176, respectively. Further, the z-score in assay [8] is -0.0673 (inactive); in [12], 1.74 (inactive); in assay [13], -0.0785 (inactive); in assay [14], 0.482 (inactive); in assay [16], -0.765 (inactive).
With `CC(C)=CCN(C(=O)C#Cc1ccccc1)[C@H](CO)c1ccccc1`, the composite z-score in assay [1] was -0.591; in assay [2] it was 0.645; in [3] it was -0.0692; in assay [4], 0.118; in assay [5] it was 0.248; in [6], -0.141. For the same compound, the composite z-score was 0.283 in [7]; 0.223 in assay [9]; -0.0994 in assay [10]; 0.95 in assay [11]; 1.2 in assay [15]; -0.116 in assay [17]. Further, the composite z-score in [18] is 0.69; in assay [19], 0.829; in assay [20] it was -0.0302. Further, the z-score in assay [8] is -5.11 (inactive); in assay [12] it was -0.577 (inactive); in assay [13] it was -4.9 (inactive); in assay [14], 36.4 (active); in [16] it was 0.354 (inactive).
Take `COc1cccc(C[C@H]2C[C@@H](CO[Si](C(C)C)(C(C)C)C(C)C)N3C(=O)[C@@]4(C(C)=O)O[C@@]23[C@@H]2C(=O)N(C)C(=O)[C@@H]24)c1`: the composite z-score in assay [1] is -0.43; in [2] it was 0.199; in assay [3] it was -0.0697; in assay [4], 0.933; in assay [5] it was 1.16; in assay [6], 1.01. Moreover, the composite z-score was 0.93 in [7]; 0.307 in assay [9]; 0.113 in [10]; 1.56 in assay [11]; 0.189 in [15]; -0.105 in assay [17]. For the same compound, the values for the composite z-score in [18], in assay [19] and in [20] were 0.456, 1.16 and 0.127, respectively. The z-score in [8] is -1.14 (inactive); in assay [12], 0.368 (inactive); in assay [13], 0.827 (inactive); in assay [14], 1.6 (inactive); in [16], -0.929 (inactive).
On to `Cc1c(-c2ccc(-c3ccc(Cl)c(Cl)c3)o2)nc(-c2ccccc2)c2c1CO[Si]2(C(C)C)C(C)C`, for which the composite z-score is -0.0834 in assay [1]; 0.343 in assay [2]; -0.047 in assay [3]; 0.42 in assay [4]; -0.558 in [5]; 0.568 in [6]. For the same compound, the composite z-score in assay [7] is 0.294; in assay [9], -0.324; in [10], 0.21; in assay [11], 0.371; in assay [15], 0.867; in assay [17] it was -0.216. In addition, the composite z-score in assay [18] was 0.423; in [19] it was -0.0183; in assay [20] it was -0.231. The z-score in [8] is 0.422 (inactive); in [12], -0.657 (inactive); in assay [13], -1.69 (inactive); in [14] it was 0.069 (inactive); in [16], -1.34 (inactive).
As to `CC(C)C(=C=CC[C@@H](O)c1ccc(OCCO)cc1)CCO`, the composite z-score in assay [1] was -0.226; in assay [2], -0.0605; in assay [3], -0.128; in assay [4], 0.127; in assay [5] it was -0.0765; in assay [6], 0.346. Further, the composite z-score in [7] is 0.402; in assay [9], -0.315; in assay [10] it was 0.0505; in assay [11], 0.693; in assay [15] it was -0.0081; in assay [17] it was -0.225. Besides, the composite z-score is 0.96 in [18], 0.271 in assay [19] and -0.146 in [20]. Further, the z-score in assay [8] was 0.0636 (inactive); in [12], -1.21 (inactive); in assay [13], -1.32 (inactive); in [14], -1.4 (inactive); in assay [16] it was 1.23 (inactive).
Consider `CC(C)N1CC=CC23O[C@@H]4C=CCCOC(=O)C4[C@H]2C(=O)N(CCCCCO)[C@@H]3C1=O` (stereo not given in full), for which the composite z-score is -0.0451 in [1]; -1.06 in assay [2]; -0.103 in assay [3]; 0.279 in assay [4]; -0.905 in assay [5]; 1.93 in [6]. Besides, the composite z-score is 1.21 in assay [7]; -0.352 in [9]; -0.353 in [10]; 0.08 in [11]; 0.988 in [15]; -0.242 in [17]. Moreover, the composite z-score in [18] was 0.154; in assay [19], -0.23; in assay [20], -0.236. The z-score is -0.928 (inactive) in assay [8]; -0.0489 (inactive) in assay [12]; -0.0017 (inactive) in assay [13]; -0.569 (inactive) in assay [14]; 0.447 (inactive) in assay [16].

The values are drawn from PubChem BioAssay.
